Laboratory results published in PubChem BioAssay AID1159580 (chemical genetic matrix, 2015).
About 2,000 (36%) of roughly 5,500 compounds were called active. Not shown: some 18% with an inconclusive outcome. The list shows a part of the results. A number with no mark means an inactive call. Cut-off read from the data, not from the text of the source: active = normalized growth mostly below about 0.91 (no sharp cut-off); inconclusive = no clear call, values can overlap the other calls; inactive = mostly above about 0.92.

Experiment: chemical genetic growth profiling, strain panel (AID 1159580);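 note: tested at 20 µM; growth read once vehicle control cultures reached saturation at 30 °C; 1 = growth at the plate median or of vehicle wells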
Conditions: S. cerevisiae deletion strains, growth OD
[1] = locus YAL040C, strain CLN3, stronger effect = lower value
[2] = locus YCL061C, strain MRC1 (second series), stronger effect = lower value
[3] = locus YDR363W, strain ESC2, stronger effect = lower value
[4] = locus YER002W, strain NOP16, stronger effect = lower value
[5] = locus YNL128W, strain TEP1, stronger effect = lower value
[6] = locus YNL153C, strain GIM3, stronger effect = lower value
[7] = locus YNL175C, strain NOP13, stronger effect = lower value
[8] = locus YNL197C, strain WHI3, stronger effect = lower value
[9] = locus YNL224C, strain SQS1, stronger effect = lower value
[10] = locus YOR083W, strain WHI5 (second series), stronger effect = lower value

Q: Which normalized growth [1] does the source give for `CCCn1c(=O)c2[nH]c(-c3ccc(S(=O)(=O)O)cc3)nc2n(CCC)c1=O` here?
A: 0.994

Q: And the normalized growth [2]?
A: 1.01

Q: And the normalized growth [3]?
A: 0.958

Q: What about the normalized growth [4] of the same molecule?
A: 0.997

Q: What about the normalized growth [5] of the same molecule?
A: 1

Q: And the normalized growth [6]?
A: 1.01

Q: And the normalized growth [7]?
A: 0.985

Q: What about the normalized growth [8] of the same molecule?
A: 0.99

Q: And the normalized growth [9]?
A: 1

Q: What about the normalized growth [10] of the same molecule?
A: 0.979

Q: What does the source list for `CC(C)CC(NP(=O)(O)O[C@@H]1O[C@@H](C)[C@H](O)[C@@H](O)[C@H]1O)C(=O)NC(Cc1c[nH]c2ccccc12)C(=O)O` (some centres not stated)?
A: normalized growth [1]: 1.01; normalized growth [2]: 1.01; normalized growth [3]: 1.01; normalized growth [4]: 1; normalized growth (locus YGR078C, strain PAC10, stronger effect = lower value): 1.02; normalized growth (locus YGR229C, strain SMI1, stronger effect = lower value): 1.03; normalized growth (locus YJR075W, strain HOC1, stronger effect = lower value): 1.03; normalized growth (locus YMR307W, strain GAS1, stronger effect = lower value): 0.994; normalized growth [5]: 0.993; normalized growth [6]: 1.04; normalized growth [7]: 0.998; normalized growth [8]: 1; normalized growth [9]: 0.997; normalized growth [10]: 1.01; normalized growth (locus YPL055C, strain LGE1, stronger effect = lower value): 1.02; normalized growth (locus YPL241C, strain CIN2, stronger effect = lower value): 1.01

Q: With `O=C1/C(=C/c2c(F)cccc2Cl)Cc2ccccc21` as the molecule, how does the normalized growth (locus YAR019C, strain CDC15, stronger effect = lower value) read?
A: 0.965

Q: What about the normalized growth (locus YBL105C, strain PKC1, stronger effect = lower value) of the same molecule?
A: 0.965

Q: What about the normalized growth (locus YBR135W, strain CKS1, stronger effect = lower value) of the same molecule?
A: 0.959

Q: And the normalized growth (locus YBR136W, strain MEC1, stronger effect = lower value)?
A: 0.962

Q: And the normalized growth (locus YBR160W, strain CDC28, stronger effect = lower value)?
A: 0.964

Q: What about the normalized growth (locus YDL017W, strain CDC7, stronger effect = lower value) of the same molecule?
A: 0.963

Q: And the normalized growth (locus YDL028C, strain MPS1, stronger effect = lower value)?
A: 0.96

Q: What about the normalized growth (locus YDL101C, strain DUN1, stronger effect = lower value) of the same molecule?
A: 0.96

Q: What about the normalized growth (locus YDL108W, strain KIN28, stronger effect = lower value) of the same molecule?
A: 0.967

Q: And the normalized growth (locus YDL132W, strain cdc53, stronger effect = lower value)?
A: 0.96

Q: What about the normalized growth (locus YDL214C, strain PRR2, stronger effect = lower value) of the same molecule?
A: 0.96

Q: What about the normalized growth (locus YDR052C, strain DBF4, stronger effect = lower value) of the same molecule?
A: 0.977

Q: And the normalized growth (locus YDR054C, strain cdc34, stronger effect = lower value)?
A: 0.961

Q: And the normalized growth (locus YDR226W, strain ADK1, stronger effect = lower value)?
A: 0.967

Q: What about the normalized growth (locus YDR477W, strain SNF1, stronger effect = lower value) of the same molecule?
A: 0.945

Q: What about the normalized growth (locus YER123W, strain YCK3, stronger effect = lower value) of the same molecule?
A: 0.876

Q: And the normalized growth (locus YER133W, strain GLC7, stronger effect = lower value)?
A: 0.948

Q: What about the normalized growth (locus YFL009W, strain cdc4, stronger effect = lower value) of the same molecule?
A: 0.961

Q: What about the normalized growth (locus YFL029C, strain CAK1, stronger effect = lower value) of the same molecule?
A: 0.961

Q: What about the normalized growth (locus YFR003C, strain YPI1, stronger effect = lower value) of the same molecule?
A: 0.962

Q: And the normalized growth (locus YFR019W, strain FAB1, stronger effect = lower value)?
A: 0.903

Q: What about the normalized growth (locus YFR028C, strain CDC14, stronger effect = lower value) of the same molecule?
A: 0.96

Q: What about the normalized growth (locus YGR040W, strain KSS1, stronger effect = lower value) of the same molecule?
A: 0.947

Q: What about the normalized growth (locus YGR052W, strain FMP48, stronger effect = lower value) of the same molecule?
A: 0.974

Q: And the normalized growth (locus YGR092W, strain DBF2, stronger effect = lower value)?
A: 0.841

Q: And the normalized growth (locus YHR030C, strain SLT2, stronger effect = lower value)?
A: 0.882

Q: What about the normalized growth (locus YHR079C, strain IRE1, stronger effect = lower value) of the same molecule?
A: 0.884

Q: What about the normalized growth (locus YHR082C, strain KSP1, stronger effect = lower value) of the same molecule?
A: 0.916

Q: And the normalized growth (locus YHR205W, strain SCH9, stronger effect = lower value)?
A: 0.871

Q: What about the normalized growth (locus YIL147C, strain SLN1, stronger effect = lower value) of the same molecule?
A: 0.963

Q: And the normalized growth (locus YJL095W, strain BCK1, stronger effect = lower value)?
A: 0.927

Q: And the normalized growth (locus YJL128C, strain PBS2, stronger effect = lower value)?
A: 0.929

Q: What about the normalized growth (locus YJL157C, strain FAR1, stronger effect = lower value) of the same molecule?
A: 0.945

Q: And the normalized growth (locus YJR016C, strain ILV3, stronger effect = lower value)?
A: 0.965

Q: And the normalized growth (locus YJR066W, strain TOR1 (second series), stronger effect = lower value)?
A: 0.906

Q: And the normalized growth (locus YJR066W, strain TOR1, stronger effect = lower value)?
A: 0.892

Q: And the normalized growth (locus YKL048C, strain ELM1, stronger effect = lower value)?
A: 0.968

Q: And the normalized growth (locus YKL067W, strain YNK1, stronger effect = lower value)?
A: 0.961

Q: And the normalized growth (locus YKL101W, strain HSL1, stronger effect = lower value)?
A: 0.965

Q: What about the normalized growth (locus YKL193C, strain SDS22, stronger effect = lower value) of the same molecule?
A: 0.961

Q: What about the normalized growth (locus YKL203C, strain TOR2, stronger effect = lower value) of the same molecule?
A: 1.03

Q: What about the normalized growth (locus YLR113W, strain HOG1, stronger effect = lower value) of the same molecule?
A: 0.834 (active)

Q: And the normalized growth (locus YLR133W, strain CKI1, stronger effect = lower value)?
A: 0.955

Q: And the normalized growth (locus YLR403W, strain SFP1, stronger effect = lower value)?
A: 0.927

Q: And the normalized growth (locus YML070W, strain DAK1, stronger effect = lower value)?
A: 0.929

Q: And the normalized growth (locus YMR001C, strain CDC5, stronger effect = lower value)?
A: 0.961

Q: And the normalized growth (locus YMR205C, strain PFK2 (second series), stronger effect = lower value)?
A: 0.956

Q: What about the normalized growth (locus YMR277W, strain FCP1, stronger effect = lower value) of the same molecule?
A: 0.963

Q: And the normalized growth (locus YNL006W, strain LST8, stronger effect = lower value)?
A: 0.97

Q: And the normalized growth (locus YNL020C, strain ARK1, stronger effect = lower value)?
A: 0.947

Q: What about the normalized growth (locus YNL161W, strain CBK1, stronger effect = lower value) of the same molecule?
A: 0.965

Q: What about the normalized growth (locus YNL183C, strain NPR1, stronger effect = lower value) of the same molecule?
A: 0.9

Q: What about the normalized growth (locus YNL207W, strain RIO2, stronger effect = lower value) of the same molecule?
A: 0.965

Q: And the normalized growth (locus YNL222W, strain SSU72, stronger effect = lower value)?
A: 0.965

Q: And the normalized growth (locus YNL307C, strain MCK1 (second series), stronger effect = lower value)?
A: 0.885

Q: What about the normalized growth (locus YOL078W, strain AVO1, stronger effect = lower value) of the same molecule?
A: 0.962

Q: And the normalized growth (locus YOL136C, strain PFK27, stronger effect = lower value)?
A: 0.92

Q: What about the normalized growth (locus YOR061W, strain CKA2, stronger effect = lower value) of the same molecule?
A: 0.942

Q: What about the normalized growth (locus YOR119C, strain RIO1, stronger effect = lower value) of the same molecule?
A: 0.952

Q: What about the normalized growth (locus YOR231W, strain MKK1, stronger effect = lower value) of the same molecule?
A: 0.92

Q: What about the normalized growth (locus YOR329C, strain SCD5, stronger effect = lower value) of the same molecule?
A: 0.963

Q: And the normalized growth (locus YPL031C, strain PHO85, stronger effect = lower value)?
A: 0.928

Q: What about the normalized growth (locus YPL153C, strain RAD53, stronger effect = lower value) of the same molecule?
A: 0.947

Q: And the normalized growth (locus YPL204W, strain HRR25, stronger effect = lower value)?
A: 0.927

Q: What about the normalized growth (locus YPL209C, strain IPL1, stronger effect = lower value) of the same molecule?
A: 0.968

Q: And the normalized growth (locus YPL256C, strain CLN2, stronger effect = lower value)?
A: 0.887

Q: And the normalized growth (locus YPR025C, strain CCL1, stronger effect = lower value)?
A: 0.957

Q: What about the normalized growth (locus YPR106W, strain ISR1, stronger effect = lower value) of the same molecule?
A: 0.957

Q: And the normalized growth (locus YPR111W, strain DBF20, stronger effect = lower value)?
A: 0.957

Q: What about the normalized growth (strain NNK1, stronger effect = lower value) of the same molecule?
A: 0.943

Q: And the normalized growth (strain TSCII, stronger effect = lower value)?
A: 0.962
